Compounds without any hit were thinned out: in the full panel of roughly 83,000, 20% have a hit.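 Note: values are percent growth. 100 is the growth of untreated cells, values between 100 and 0 indicate rising inhibition; between -100 and 0 indicates cell death.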 Calls of active or inactive are those of the source. The calls were made as follows: active = growth percent below 10; inactive = the rest.
test system: 786-0 renal; test: NCI-60 one-dose screen, 48 h (100 = growth as untreated, 0 = no growth, -100 = all killed); details: 10 µM unless noted

| SMILES | growth |
| --- | --- |
| CCOC(=O)c1ccc2c(c1)[n+](=O)c(C(C)=O)c(C(F)(F)F)n2[O-] | 11.4% (inactive) |
| COc1ccc2c(O)cc3c(c2c1)[C@H](CCl)CN3C(=O)c1cc2cc(NC(=O)CCN3CCOCC3)ccc2[se]1 | -59.8% (active) |
| O=C(/C=C/C12c3ccccc3C(c3ccccc31)C1C(=O)NC(=O)C12)c1cccs1 (centres undefined) | 43.4% (inactive) |
| O=C1c2cccnc2C(=O)c2c1c(C(=O)OCCCN1CCOCC1)c1ccccn21 | -18.4% (active) |

test system: COLO 205 colon; test: as above; details: 10 µM unless noted

| SMILES | growth |
| --- | --- |
| Cc1ccc(OCCOCCOCCOCCOc2ccc(C)n(O)c2=S)c(=S)n1O | 5.35% (active) |
| CCN(CC)CCCC(Nc1c2ccc(Cl)cc2nc2ccc(OC)cc12)c1ccncc1 (centres undefined) | 69.8% (inactive) |
| COc1cccc(C2C3=C(COC3=O)N(CCO)c3cc4c(cc32)OCCO4)c1 (centres undefined) | -68% (active) |
| CN(C)CC1C(=O)O[C@H]2[C@H]1CC/C(COC(=O)NCc1ccc(Cn3c(=O)sn(CCCI)c3=O)cc1)=C\CC[C@@]1(C)O[C@@H]21 (some centres undefined) | -63% (active) |
| CC(C)=CC(=O)C1C(=O)c2ccccc2C1=O | 115% (inactive) |
| Cn1cc(-c2ccc3c(Nc4cccc(NC(=O)Nc5cccc(F)c5)c4)ncnc3c2)cn1 | 4.23% (active) |
| COc1cc2c(c(OC)c1OC)C(=O)CC(c1cccc(C(=O)Nc3ccc(Br)cc3)c1)O2 (centres undefined) | 81.7% (inactive) |
| COc1cc2nc3cc([N+](=O)[O-])ccc3c(NCCCNCCO)c2cc1OC | -76.2% (active) |
| CCOC(=O)C1=CCC(n2cc(F)c(=O)[nH]c2=O)O1 (centres undefined) | 109% (inactive) |
| Cc1nc2sc(C(=O)Nc3ccccc3)c(N)c2cc1C(O)c1ccccc1 (centres undefined) | -8.82% (active) |
